Results on nine compounds are retold here after PubChem BioAssay (NCI).

About 79,000 compounds went through this panel and 15% of them were active in at least one assay; those are over-represented in the sample as a whole. Values without a mark were called inactive. Calls of active or inactive are those of the source. Cut-off read from the data, not from the text of the source: active = growth inhibition above about 70%; inactive = the rest.

Experiment [1] in a line: NCI Yeast Anticancer Drug Screen. Data for the rad50 strain (AID 155).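 Note: 0% = growth of vehicle-only cultures of the same strain.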 The following applies: S. cerevisiae rad50 strain growth inhibition, hits give high values. The essentials: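 Vehicle-treated cultures provide the reference for the growth inhibition reported for compound-exposed, repair-deficient yeast.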
The nature of experiment [2]: NCI Yeast Anticancer Drug Screen. Data for the mec2-1 strain (AID 157). The following applies: S. cerevisiae mec2-1 strain, hits give high values. The essentials:
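Vehicle-treated cultures served as reference for growth inhibition of compound-exposed mec2-1 yeast.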

Experiment [3] is described as follows: NCI Yeast Anticancer Drug Screen. Data for the sgs1 mgt1 strain (AID 161).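 Note: 0% = growth of cultures given vehicle only.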 Conditions: S. cerevisiae sgs1 mgt1 strain, hits give high values. A digest of the protocol: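 Read-out: growth inhibition vs vehicle controls. Cells: mutant yeast strain deficient in DNA damage repair.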
The nature of experiment [4]: NCI Yeast Anticancer Drug Screen. Data for the cln2 rad14 strain (AID 165).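 Note: 0% = growth equal to vehicle treated cultures.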 The following applies: S. cerevisiae cln2 rad14 strain, hits give high values. A digest of the protocol:
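Each compound was tested on cln2 rad14 yeast. Inhibition of growth was calculated against vehicle-exposed controls.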

Experiment [5] in a line: NCI Yeast Anticancer Drug Screen. Data for the bub3 strain (AID 167). The following applies: S. cerevisiae bub3 mutant strain, hits give high values. A digest of the protocol: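 Mutant yeast screening strain plus compound; vehicle-treated cultures serve as the 0% inhibition reference.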
A short description of experiment [6]: NCI Yeast Anticancer Drug Screen. Data for the mlh1 rad18 strain (AID 175). Conditions: S. cerevisiae mlh1 rad18 strain growth inhibition, hits give high values. A digest of the protocol:
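Vehicle-treated cultures served as the reference for growth inhibition in a yeast strain carrying DNA damage repair alterations exposed to each compound.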

The mark [7] stands for this setting: at 5.0 µM (retest, dose inferred, filed as 0.5).
[8] abbreviates: at 50.0 µM (retest, dose inferred, filed as 5.0).

Consider `CCN(CC)C(C)(C)C(=O)/C=C/c1ccc(Cl)c(Cl)c1`, for which the growth inhibition in experiment [1] (setting [7]) was 13%; in experiment [1] (setting [8]) it was 97% (active); in experiment [1] (at 50.0 µM), 92.7% (active); in experiment [2] (setting [7]) it was 3%; in experiment [2] (setting [8]), 97% (active); in experiment [2] (at 50.0 µM) it was 99.2% (active). Also, the growth inhibition in experiment [3] (setting [7]) was 6%; in experiment [3] (setting [8]), 97% (active); in experiment [3] (at 50.0 µM), 82.7% (active); in experiment [4] (setting [7]), -8%; in experiment [4] (setting [8]) it was 96% (active); in experiment [4] (at 50.0 µM) it was 47.9%. For the same compound, the growth inhibition was 5% in experiment [5] (setting [7]); 98% (active) in experiment [5] (setting [8]); 96% (active) in experiment [5] (at 50.0 µM); 0% in experiment [6] (setting [7]); 95% (active) in experiment [6] (setting [8]); 95% (active) in experiment [6] (at 50.0 µM).
As for `CC(C)C(Cl)CC/C(CBr)=C(\Cl)CCl` (configuration not stated), the growth inhibition in experiment [1] (setting [7]) was 28%; in experiment [1] (setting [8]) it was 89% (active); in experiment [1] (at 50.0 µM) it was 75% (active); in experiment [2] (setting [7]) it was 29%; in experiment [2] (setting [8]), 92% (active); in experiment [2] (at 50.0 µM), 80.8% (active). The growth inhibition is 27% in experiment [3] (setting [7]); 99% (active) in experiment [3] (setting [8]); 92.4% (active) in experiment [3] (at 50.0 µM); 24% in experiment [4] (setting [7]); 96% (active) in experiment [4] (setting [8]); 91.1% (active) in experiment [4] (at 50.0 µM). The growth inhibition is 23% in experiment [5] (setting [7]); 98% (active) in experiment [5] (setting [8]); 92.3% (active) in experiment [5] (at 50.0 µM); 28% in experiment [6] (setting [7]); 97% (active) in experiment [6] (setting [8]); 18.9% in experiment [6] (at 50.0 µM).
Take `CCCCCCCCCCCC(O)=C1C(=O)CC(O)CC1=O` (configuration not stated): the growth inhibition was 33% in experiment [1] (setting [7]); 88% (active) in experiment [1] (setting [8]); 88.3% (active) in experiment [1] (at 50.0 µM); 25% in experiment [2] (setting [7]); 97% (active) in experiment [2] (setting [8]); 91.6% (active) in experiment [2] (at 50.0 µM). Further, the growth inhibition in experiment [3] (setting [7]) was 48%; in experiment [3] (setting [8]), 98% (active); in experiment [3] (at 50.0 µM), 91% (active); in experiment [4] (setting [7]), 40%; in experiment [4] (setting [8]) it was 91% (active); in experiment [4] (at 50.0 µM), 90.3% (active). Besides, the growth inhibition in experiment [5] (setting [7]) is 42%; in experiment [5] (setting [8]), 97% (active); in experiment [5] (at 50.0 µM), 89.7% (active); in experiment [6] (setting [7]), 46%; in experiment [6] (setting [8]), 96% (active); in experiment [6] (at 50.0 µM), 82.8% (active).
Take `Cc1cc(C)c(S(=O)(=O)c2c(C)cc(C)cc2C)c(C)c1`: the growth inhibition is -3% in experiment [1] (setting [7]); -7% in experiment [1] (setting [8]); 39% in experiment [1] (at 50.0 µM); -4% in experiment [2] (setting [7]); -9% in experiment [2] (setting [8]); 12.5% in experiment [2] (at 50.0 µM). For the same compound, the growth inhibition in experiment [3] (setting [7]) was -4%; in experiment [3] (setting [8]) it was -4%; in experiment [3] (at 50.0 µM) it was 6.2%; in experiment [4] (setting [7]) it was -5%; in experiment [4] (setting [8]), -22%; in experiment [4] (at 50.0 µM) it was 41.7%. Further, the growth inhibition in experiment [5] (setting [7]) was -3%; in experiment [5] (setting [8]) it was -6%; in experiment [5] (at 50.0 µM) it was 0.65%; in experiment [6] (setting [7]), -6%; in experiment [6] (setting [8]) it was -12%; in experiment [6] (at 50.0 µM) it was 1.15%.
As for `Cc1cc(S(=O)(=O)Nc2nc(N)nc(N(C)C)n2)c(SC(C(=O)O)c2ccccc2)cc1Cl` (configuration not stated), the growth inhibition was -11% in experiment [1] (setting [7]); -4% in experiment [1] (setting [8]); -8.65% in experiment [1] (at 50.0 µM); -3% in experiment [2] (setting [7]); -15% in experiment [2] (setting [8]); 14.1% in experiment [2] (at 50.0 µM). The growth inhibition in experiment [3] (setting [7]) is -11%; in experiment [3] (setting [8]), -8%; in experiment [3] (at 50.0 µM), -0.25%; in experiment [4] (setting [7]), -15%; in experiment [4] (setting [8]), 4%; in experiment [4] (at 50.0 µM) it was 93.2% (active). Further, the growth inhibition was 14% in experiment [5] (setting [7]); -17% in experiment [5] (setting [8]); 16.1% in experiment [5] (at 50.0 µM); -9% in experiment [6] (setting [7]); -3% in experiment [6] (setting [8]); 5.3% in experiment [6] (at 50.0 µM).
`CCCCOc1ccc(-c2c(COC(=O)NC)c(COC(=O)NC)c(C)n2C)cc1`: the growth inhibition in experiment [1] (setting [7]) was 23%; in experiment [1] (setting [8]) it was 94% (active); in experiment [1] (at 50.0 µM), 85.3% (active); in experiment [2] (setting [7]), 14%; in experiment [2] (setting [8]), 97% (active); in experiment [2] (at 50.0 µM) it was 89.5% (active). The growth inhibition in experiment [3] (setting [7]) is 21%; in experiment [3] (setting [8]) it was 99% (active); in experiment [3] (at 50.0 µM), 90% (active); in experiment [4] (setting [7]) it was 19%; in experiment [4] (setting [8]), 85% (active); in experiment [4] (at 50.0 µM) it was 89% (active). For the same compound, the growth inhibition is 17% in experiment [5] (setting [7]); 99% (active) in experiment [5] (setting [8]); 87.3% (active) in experiment [5] (at 50.0 µM); 20% in experiment [6] (setting [7]); 96% (active) in experiment [6] (setting [8]); 88.2% (active) in experiment [6] (at 50.0 µM).
`O=C(O)C(Cc1ccccc1)N=Cc1ccc(O)cc1` (configuration not stated): the growth inhibition was 70% (active) in experiment [1] (setting [7]); 97% (active) in experiment [1] (setting [8]); 11.1% in experiment [1] (at 50.0 µM); 58% in experiment [2] (setting [7]); 99% (active) in experiment [2] (setting [8]); 11.8% in experiment [2] (at 50.0 µM). The growth inhibition in experiment [3] (setting [7]) was 79% (active); in experiment [3] (setting [8]), 98% (active); in experiment [3] (at 50.0 µM), 6.8%; in experiment [4] (setting [7]) it was 33%; in experiment [4] (setting [8]) it was 97% (active); in experiment [4] (at 50.0 µM) it was 43.8%. Besides, the growth inhibition in experiment [5] (setting [7]) is 43%; in experiment [5] (setting [8]), 98% (active); in experiment [5] (at 50.0 µM), 20.2%; in experiment [6] (setting [7]), 68%; in experiment [6] (setting [8]) it was 98% (active); in experiment [6] (at 50.0 µM) it was -1.05%.
Consider `CC1=NN(C(=O)c2ccncc2)C(=O)C1N=Nc1ccc(C)c([N+](=O)[O-])c1` (configuration not stated), for which the growth inhibition in experiment [1] (setting [7]) is 10%; in experiment [1] (setting [8]), 61%; in experiment [1] (at 50.0 µM) it was 47.5%; in experiment [2] (setting [7]) it was 2%; in experiment [2] (setting [8]) it was 28%; in experiment [2] (at 50.0 µM) it was 19.4%. Moreover, the growth inhibition in experiment [3] (setting [7]) was 29%; in experiment [3] (setting [8]), 94% (active); in experiment [3] (at 50.0 µM) it was 88.8% (active); in experiment [4] (setting [7]), 6%; in experiment [4] (setting [8]) it was 24%; in experiment [4] (at 50.0 µM), -14.6%. For the same compound, the growth inhibition in experiment [5] (setting [7]) was 1%; in experiment [5] (setting [8]), 18%; in experiment [5] (at 50.0 µM), 3.65%; in experiment [6] (setting [7]) it was 12%; in experiment [6] (setting [8]) it was 69%; in experiment [6] (at 50.0 µM) it was 20.4%.
As for `CN1CCCC1c1cccc(Br)c1` (configuration not stated), the growth inhibition in experiment [1] (setting [7]) is -163%; in experiment [1] (setting [8]) it was 81% (active); in experiment [1] (at 50.0 µM), 59%; in experiment [2] (setting [7]), -51%; in experiment [2] (setting [8]), 26%; in experiment [2] (at 50.0 µM) it was 17.1%. In addition, the growth inhibition is -65% in experiment [3] (setting [7]); 37% in experiment [3] (setting [8]); 21.6% in experiment [3] (at 50.0 µM); -75% in experiment [4] (setting [7]); 50% in experiment [4] (setting [8]); -1.05% in experiment [4] (at 50.0 µM). Moreover, the growth inhibition is -69% in experiment [5] (setting [7]); 54% in experiment [5] (setting [8]); -8.55% in experiment [5] (at 50.0 µM); -125% in experiment [6] (setting [7]); 50% in experiment [6] (setting [8]); 26.1% in experiment [6] (at 50.0 µM).
